# Bioassay records from PubChem.
# IL1B secr inh: blocks inflammasome-driven IL-1 beta release | THP-1 LPS/ATP IL-1B secretion, AlphaLISA, 16 h; stronger effect = lower value | activity change, % at 57.5 µM | 360,000 compounds, 4.7% hits; in the data active = activity change below about -50%; inconclusive = mostly about -30% to -49%; note: % is set by controls: 0 for no effect and ±100 for the full control effect
#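 Secreted IL-1B measured by AlphaLISA bead assay after 16 h compound exposure of THP-1 cells; compounds (final up to 57.5 uM) added 1 h before LPS (250 ng/mL) and ATP (1.25 mM) stimulation; lower signal means less secretion.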
# TDP1 cell noCPT: qHTS for Inhibitors of human tyrosyl-DNA phosphodiesterase 1 (TDP1): qHTS in cells in absence of CPT. DT40 Tdp1-/- hTDP1 cells, no CPT, ATP luminescence, 48 h. Potency, µM (top dose mostly 46.2 µM), inactives show top-dose activity change, negative = growth inhibition, hits mostly inhibitors. 420,000 compounds, 15% hits; note: potency is the fitted concentration of half-maximal effect; % is set by controls: 0 for no effect and ±100 for the full control effect; nearly all actives have a fitted effect of over 55% in size
#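 No-CPT arm: Tdp1-/-;hTDP1 DT40 cells (400/well) plus compounds, incubated ≥48 hr at 37 °C. Readout CellTiter-Glo luminescence.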
# DT40 TDP1 CPT: DT40-hTDP1 cell growth loss with CPT. chicken DT40 Tdp1-/-;hTDP1 cells + 20 nM CPT, ATP luminescence, 48 h. Potency, µM (top dose mostly 46.2 µM), for inactives: at the highest dose activity change, negative = growth inhibition, actives largely listed as inhibitors. 420,000 compounds, 12% hits; note: potency is the fitted concentration of half-maximal effect; % is set by controls: 0 for no effect and ±100 for the full control effect; nearly all actives have a fitted effect of over 55% in size
#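 Cell growth measured by CellTiter-Glo luminescence after a minimum 48 h, 37 C compound exposure with 20 nM CPT in Tdp1-knockout DT40 cells stably expressing hTDP1, seeded 400/well; qHTS titration format.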
# HepG2 viability: counter-screen for TGF-b inhibitors: cytotoxicity in HepG2 cells; HepG2 CAGA-GFP viability, ATP luminescence, 18 h; 410,000 compounds, 0.76% hits; Potency, µM (series often up to 46.1 µM), without a hit: top-dose activity change, negative = cytotoxicity, usual class: cytotoxic; note: potency is the fitted concentration of half-maximal effect
#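 HepG2 CAGA-GFP cells (1000/well, DMEM with 1% FBS) received compound, then TGF-beta at 500 pg/mL final, and were incubated 18 hours at 37 degrees C. Viability was read by CellTiter-Glo luminescence. Media-only wells were set as complete cell-killing and DMSO as no toxicity.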
# TDP1 inh: blocks human tyrosyl-DNA phosphodiesterase 1 | Q9NUW8 | recombinant TDP1, AlphaScreen DNA substrate cleavage | Potency, µM (series often up to 130 µM), inactives show at the highest dose activity change, negative = inhibition, actives largely listed as inhibitors | 350,000 compounds, 0.28% hits; note: potency is the fitted concentration of half-maximal effect; % is set by controls: 0 for no effect and ±100 for the full control effect; nearly all actives have a fitted effect of over 40% in size
# Target sequence (Q9NUW8 whole entry, looked up): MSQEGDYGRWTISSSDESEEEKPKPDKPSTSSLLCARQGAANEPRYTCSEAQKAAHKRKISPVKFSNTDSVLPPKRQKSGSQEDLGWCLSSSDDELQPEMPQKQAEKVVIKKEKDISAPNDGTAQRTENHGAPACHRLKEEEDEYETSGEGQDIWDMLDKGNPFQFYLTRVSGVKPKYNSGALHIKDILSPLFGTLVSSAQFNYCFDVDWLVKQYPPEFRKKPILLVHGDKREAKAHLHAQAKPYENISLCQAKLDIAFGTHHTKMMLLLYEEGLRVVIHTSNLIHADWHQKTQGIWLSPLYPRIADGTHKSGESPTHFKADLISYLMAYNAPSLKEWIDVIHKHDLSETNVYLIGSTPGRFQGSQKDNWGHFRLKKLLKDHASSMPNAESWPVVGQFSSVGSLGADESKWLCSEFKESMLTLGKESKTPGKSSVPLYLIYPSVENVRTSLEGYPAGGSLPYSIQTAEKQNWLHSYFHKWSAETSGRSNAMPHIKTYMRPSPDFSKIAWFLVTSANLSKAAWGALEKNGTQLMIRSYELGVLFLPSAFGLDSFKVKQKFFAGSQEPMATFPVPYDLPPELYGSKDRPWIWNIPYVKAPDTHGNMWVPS
#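 Enzyme-compound mixtures sat 15 min at room temperature, followed by a 5 min reaction with 15 nM final substrate and 10 min with AlphaScreen beads. Recombinant human Tdp1 was used at 1 nM final.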
# TGFb SMAD3 inh: blocks TGF-b signaling | HepG2 CAGA-GFP TGF-b/SMAD3 reporter, GFP fluorescence, 18 h; TGF-beta stimulated, 500 pg/mL final | Potency, µM (top dose mostly 46.1 µM), inactives show at the highest dose activity, negative = inhibition, usual class: inhibitors | 410,000 compounds, 1.2% hits; note: potency is the fitted concentration of half-maximal effect; % is set by controls: 0 for no effect and ±100 for the full control effect; nearly all actives have a fitted effect of over 65% in size
#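 GFP signal (ex488/em500-530) from TGF-beta-stimulated HEPG2 CAGA-GFP cells, 500 pg/mL final, 18 h at 37 degrees C in DMEM plus 1% FBS, normalized to unstimulated and DMSO-stimulated controls.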
# Numbers without * were called inactive; u = inconclusive; x = no result given; [ ] = another dose, or the depositor's remark. Shown are actives, neighbours in structure and some others; about 18% of the full set was active somewhere. Unless noted, calls come from the whole dose curve; as a rule, active = well fitted curve in the direction sought with a large enough effect; inconclusive = small, poorly fitted or top-dose-only effect, or another doubt; inactive = no such curve, though single readings can be large; an effect the other way counts as inactive or inconclusive.
SMILES,IL1B secr inh,TDP1 cell noCPT,DT40 TDP1 CPT,HepG2 viability,TDP1 inh,TGFb SMAD3 inh
O=C(Nc1ccccc1-c1ccccc1)C1CCCC1,12,6.5µM*,6.5µM*,1%,3%,-15%
CC(C)(C)CC(C)(C)SSc1n[nH]c(=S)s1,-73*,u,u,-4%,x,0%
COc1ccc(C2NC(=O)N(C)C3=C2C(=O)N(c2cccc(Cl)c2)C3)cc1 (configuration not stated),x,-1%,-2%,-8%,7%,0%
COC(=O)c1cn(C(=O)c2ccc(OC)cc2)c2ccccc12,8,4.6µM*,8.2µM*,1%,x,-7%
CCS(=O)(=O)N1CCc2cc(C(=O)NCc3ccccc3Cl)ccc21,x,u,u,-6%,11%,18%
N#Cc1c(N)[nH]c(C(=O)c2ccccc2)c1-c1ccccc1Br,0,u,u,x,x,x
Cc1ccc(C(=O)COC(=O)CCN2C(=O)C3C4C=CC(C5CC45)C3C2=O)cc1 (configuration not stated),6,25%,0%,-7%,0%,2%
CCOc1ccc(CCN2C(=O)C(=O)N([C@@H](Cc3ccc(O)cc3)CN3CCC[C@H]3CN3C(=O)C(=O)NC[C@@H]3Cc3ccc(O)cc3)C[C@@H]2Cc2ccccc2)cc1,0,u,u,x,x,x
CN(C(=O)COC(=O)c1nc(Cl)c(Cl)c(Cl)c1Cl)C1CCS(=O)(=O)C1 (configuration not stated),-99*,21µM*,21µM*,-28%,6%,-6%
NNC(=O)c1ccc(COc2ccc3ccccc3c2)cc1,33,21µM*,u,-26%,x,u
COc1ccc(CNC(=O)CSc2cccc3cccnc23)cc1,6,-4%,-4%,22%,x,1%
C[C@H](NC(=O)C1CCN(S(=O)(=O)c2ccccc2)CC1)C(=O)NCc1ccc(Cl)cc1Cl,24,u,u,-44%,2%,u
CCS(=O)(=O)c1ccc2oc(Nc3ccc(C(C)C)cc3)nc2c1,-7,23µM*,16µM*,-5%,-1%,11%
COC(=O)CCN(Cc1cc(OC)ccc1OC)S(=O)(=O)c1ccccc1Br,0,u,-1%,2%,1%[56.1 µM],-17%
Cc1csc(NC(=O)c2cc3c(s2)CCCCC3)n1,-63*,15µM*,u,-1%,-2%,0%
COc1ccc(C(O)Cn2c(=N)n(CCCN(C)C)c3ccccc32)cc1 (configuration not stated),-28,u,u,-10%,2%,0%
Cc1ccccc1Cn1c(=O)n(CCCCC(=O)NCc2ccc3c(c2)OCO3)c(=O)c2ccccc21,x,u,23µM*,8%,5%,1%
CCCN(C(=O)c1ccc2c(=O)n3c(nc2c1)CCCCC3)c1cccc(Cl)c1,x,16µM*,u,-26%,5%,x
Cc1ccc(S(=O)(=O)Oc2ccccc2/C=N/O)cc1,-11,-30%,-18%,-23%,-5%,-28%
COc1ccc(C(=O)N[C@H](C(=O)Nc2nc3c(s2)CCCC3)C(C)C)cc1,-25,23µM*,u,6%,5%,u
Cc1sc2ccccc2[n+]1Cc1ccccc1,x,1.1µM*,0.79µM*,-4%,x,u
